# Experimental data reported in PubChem BioAssay AID1035 (National Center for Advancing Translational Sciences (NCATS), 2008).
# Values without a mark were called inactive. No rule for the calls is given here.
# Experiment: HDAC Secondary Assay for qHTS Assay for Epigenetic Modulators
# Settings: HeLa nuclear extract HDAC activity, fluorogenic substrate, 20 min; at 48 µM; stronger effect = lower value
# Description: NIH Molecular Libraries Screening Centers Network [MLSCN] NIH Chemical Genomics Center [NCGC] MLSCN Grant: 1 X01 MH079860-01 Assay Provider: Elisabeth D. Martinez, University of Texas SW Medical Center NCGC Assay Overview: This secondary assay characterizes selected actives identified in the qHTS of the Locus Derepression (LDR) assay (PubChem AID 597). The LDR assay detects the derepression of a GFP reporter that is stably integrated in a region of the genome of murine c127i mammary cells that is presumably silenced. Compounds that cause derepression of the locus to express GFP are identified by enumerating GFP positive cells using a laser-scanning microplate cytometer. […]
# NCGC Assay Protocol Summary HeLa nuclear extracts and acetylated profluorescent substrate were incubated with vehicle, 0.5 uM TSA, or 48 uM indicated LDR compound for 20 min at ambient temperature and fluorescence was measured. Background-subtracted activity was expressed as a percent of uninhibited extract. […] For further details, see R.L. Johnson, W. Huang, A. Jadhav, C.P. Austin, J. Inglese, E.D. Martinez, A Quantitative High-Throughput Screen Identifies Potential Epigenetic Modulators of Gene Expression, Analytical Biochemistry (2007), doi: 10.1016/j.ab.2007.12.028
compound,measurement,value
CN1CSC(=S)N(C)C1,remaining HDAC activity,102%
